Assay results published in PubChem BioAssay.
Active and inactive are the calls of the source. The rule behind the calls is not given here.

The molecules below were run against Pantothenate synthetase (Mycobacterium tuberculosis (strain ATCC 25618 / H37Rv)) (UniProt P9WIL5) (assay: Coupled enzyme confirmation of inhibitors against recombinant Mtb PanC (AID 375;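 note: 0% = full reaction with vehicle and 100% = no enzyme background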)). Settings: coupled enzyme assay; at 10 µM, hits give high values.
Chain of Pantothenate synthetase (Mycobacterium tuberculosis (strain ATCC 25618 / H37Rv)) (P9WIL5 whole entry, looked up): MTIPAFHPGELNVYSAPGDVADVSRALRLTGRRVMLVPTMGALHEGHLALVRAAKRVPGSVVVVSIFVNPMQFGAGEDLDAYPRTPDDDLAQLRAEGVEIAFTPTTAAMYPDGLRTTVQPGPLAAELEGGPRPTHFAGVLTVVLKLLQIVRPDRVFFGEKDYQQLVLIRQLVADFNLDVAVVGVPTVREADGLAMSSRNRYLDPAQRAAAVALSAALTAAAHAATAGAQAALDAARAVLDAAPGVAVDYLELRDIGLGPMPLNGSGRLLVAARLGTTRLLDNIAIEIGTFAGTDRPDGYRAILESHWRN

**Q.** How did the inhibition turn out when `O=C(c1cccnc1)N1CCN(Cc2ccc3c(c2)OCO3)CC1` was run?
**A.** 0% (inactive)

**Q.** Which inhibition does the source give for `CC(C)(C)NC(=O)NC(=O)COc1ccccc1C#N` here?
**A.** 3% (inactive)

**Q.** With `FC(F)(F)c1nnc2sc(-c3cccs3)nn12` as the molecule, how does the inhibition read?
**A.** 4% (inactive)

**Q.** `CCN(CCO)C1CC(=O)N(c2ccccc2C)C1=O` (centres undefined) was tested. Which inhibition did it give?
**A.** 0% (inactive)

**Q.** Which inhibition does the source give for `CCCNc1nc2c(c(=O)n(C)c(=O)n2C)n1Cc1cccc(C)c1` here?
**A.** 0% (inactive)

**Q.** How did the inhibition turn out when `CSc1n[nH]c(NCc2ccccc2)n1` was run?
**A.** 6% (inactive)

**Q.** For `Cc1ccc(Cl)cc1N1CCN(C(=O)C2CCCN(S(=O)(=O)c3cnc[nH]3)C2)CC1` (centres undefined), which inhibition is on record?
**A.** 0% (inactive)

**Q.** How did the inhibition turn out when `CC(=O)Nc1cccc(NC(=O)C2CCCN2C(=O)Nc2ccc(C)cc2)c1` (centres undefined) was run?
**A.** 0% (inactive)

**Q.** With `COc1ccc(CNC(=O)CN(C(=O)c2ccc(CN3CCOCC3)o2)C2CCCC2)cc1` as the molecule, how does the inhibition read?
**A.** 0% (inactive)

**Q.** Which inhibition does the source give for `COc1cccc(OC)c1C(=O)Nc1ccc(CN2CCCCC2)cc1` here?
**A.** 0% (inactive)

**Q.** `Cc1ccccc1C(=O)NC1CCN(CC(=O)Nc2nccs2)CC1` was tested. Which inhibition did it give?
**A.** 0% (inactive)

**Q.** With `CCOC(=O)NC1(NCc2ccccc2)Oc2ccccc2O1` as the molecule, how does the inhibition read?
**A.** 0% (inactive)

**Q.** With `CC(=O)c1cc(Cl)ccc1OC(=O)c1ccco1` as the molecule, how does the inhibition read?
**A.** 0% (inactive)

**Q.** Which inhibition does the source give for `Cc1ccc(Nc2nc(N)nc(CN3CCCCCC3)n2)cc1` here?
**A.** 2% (inactive)

**Q.** With `CCOC(=O)N1CCC(NC(=O)c2ccc(CS(=O)(=O)c3c(Cl)cccc3Cl)o2)CC1` as the molecule, how does the inhibition read?
**A.** 0% (inactive)

**Q.** With `COC(=O)c1sc(S(=O)(=O)Nc2ccc3cn[nH]c3c2)c(C(=O)OC)c1C` as the molecule, how does the inhibition read?
**A.** 0% (inactive)

**Q.** For `Cc1nnc2n(Cc3ccccc3)c(=O)c3c4c(sc3n12)COC(C(C)C)C4` (centres undefined), which inhibition is on record?
**A.** 0% (inactive)

**Q.** For `CCCCOc1cccc(NC(=O)CSc2nccn2C)c1`, which inhibition is on record?
**A.** 2% (inactive)

**Q.** For `Cn1c(=O)[nH]c(=O)c2c1nc(NCCCn1ccnc1)n2Cc1cccc(Br)c1`, which inhibition is on record?
**A.** 0% (inactive)

**Q.** With `O=C(O)CCc1ccc(-c2cccs2)n1NC(=O)c1ccco1` as the molecule, how does the inhibition read?
**A.** 0% (inactive)

**Q.** For `C/C=C(\C)c1nnc(NC(=O)OCC)s1`, which inhibition is on record?
**A.** 0% (inactive)

**Q.** How did the inhibition turn out when `O=C(c1ccc(S(=O)(=O)N2CCOCC2)cc1)N1CCc2ccccc2C1` was run?
**A.** 0% (inactive)

**Q.** Which inhibition does the source give for `CCOc1ccc2ccccc2c1/C=N/n1cncn1` here?
**A.** 0% (inactive)

**Q.** Which inhibition does the source give for `COc1ccccc1N1CCN(c2nc3ccccc3nc2C(C#N)C(=O)OC(C)C)CC1` (centres undefined) here?
**A.** 1% (inactive)

**Q.** With `CCC(=O)Nc1ccc(NC(=O)CSc2nnnn2C(C)C)cc1` as the molecule, how does the inhibition read?
**A.** 0% (inactive)

**Q.** How did the inhibition turn out when `COC(=O)c1cc(S(=O)(=O)N2CCOCC2)c(N2CCOCC2)cc1N1CCOCC1` was run?
**A.** 2% (inactive)

**Q.** `NS(=O)(=O)c1cc2c(cc1Cl)NC=NS2(=O)=O` was tested. Which inhibition did it give?
**A.** 3% (inactive)

**Q.** How did the inhibition turn out when `Cc1nnc(C)c2c(C)n(Cc3ccc4c(c3)OCO4)c(C)c12` was run?
**A.** 0% (inactive)

**Q.** For `CCN1C(=O)C(C(=O)Nc2ccc(OC)cc2)C2CC1(C)Oc1ccccc12` (centres undefined), which inhibition is on record?
**A.** 0% (inactive)

**Q.** Which inhibition does the source give for `CC1=CCC(C(C)(C)NC(=O)c2ccccc2)C/C1=N\O` (centres undefined) here?
**A.** 0% (inactive)

**Q.** With `COc1cccc(S(=O)(=O)Nc2cccnc2)c1` as the molecule, how does the inhibition read?
**A.** 10% (inactive)

**Q.** `O=C1CC(c2ccco2)CC(O)=C1C=NCCN1CCNCC1` (centres undefined) was tested. Which inhibition did it give?
**A.** 0% (inactive)

**Q.** For `COc1ccc(NC(=O)CCc2nc(-c3ccccc3F)no2)cc1`, which inhibition is on record?
**A.** 0% (inactive)

**Q.** `Cc1ccc(C)c(SCC(=O)Nc2nnc(-c3ccccc3)o2)c1` was tested. Which inhibition did it give?
**A.** 10% (inactive)

**Q.** With `c1ccc2c(-c3nc(C4CCCCC4)no3)cc(-c3ccncc3)nc2c1` as the molecule, how does the inhibition read?
**A.** 1% (inactive)

**Q.** How did the inhibition turn out when `COc1ccccc1CNC(=O)C1CCC(CNc2c(N3CCOCC3)c(=O)c2=O)CC1` (centres undefined) was run?
**A.** 0% (inactive)

**Q.** Which inhibition does the source give for `O=C(NCCO)c1cccc2c1C(=O)c1ccccc1-2` here?
**A.** 11% (inactive)

**Q.** With `Cc1cccc(OCCCc2c(C)n[nH]c2C)c1` as the molecule, how does the inhibition read?
**A.** 0% (inactive)

**Q.** For `COC(=O)c1cc(Br)c(=O)n(CCc2ccc(F)cc2)c1`, which inhibition is on record?
**A.** 0% (inactive)
